# Shown is part of a subset that was picked to be rich in hits.
# ERK EGF block: inhibitors of EGF-stimulated ERK signaling pathway | Potency, µM (top dose mostly 11.5 µM), for the others: at the top dose activity change, negative = inhibition, most hits filed as inhibitors | HEK293-V1b, EGF-stimulated phospho-ERK AlphaScreen | AID 1454 | 130,000 compounds, 0.41% hits; active means well fitted inhibition curve with a large enough effect;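 further: plate controls were stimulated vehicle wells for no effect and unstimulated vehicle basal for full effect; nearly all actives have a fitted effect of over 55% in size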
#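 V1b-HEK293, 1% FBS o/n; cpd 30 min 37C; EGF 25 nM final, 5 min; lyse 10 min; AlphaScreen beads 5 h RT. Normalized DMSO basal vs EGF max; Hill AC50.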
# * hit, by the source's call; [ ] = another dose, or the depositor's remark. Potency means the concentration at half of the fitted maximal effect.
SMILES,ERK EGF block
C1=C(CCNc2ncnc3nc[nH]c23)CCCC1,4.9%
CC(C)(C)C(=O)NC(=S)NNC(=O)c1sc2ccccc2c1Cl,12.6µM*
COc1ccccc1-c1cn[nH]c1-c1ccc(OCc2ccc([N+](=O)[O-])cc2)cc1O,8.0%[57.5 µM]
Cc1c2cc(O)c(=O)cc-2oc2cc(O)c(O)cc12,1.0%[57.5 µM]
Cn1c2c(c(=O)c3ccccc31)C[C@@H](O)C(C)(C)O2,-6.1%
c1cc2c(cc1C1CCCCC1)c1c3n2CCN[C@H]3CCC1,8.4%
Cc1cc(C)cc(NC(=S)NCCSc2ccc(Cl)cc2)c1,1.9%
Cc1ccc(C(=O)Cn2c3c(sc2=N)CCCC3)cc1,5.3%
COc1ccc(C(=O)N2CCC[C@@]3(CCN(Cc4ccc(C#N)cc4)C3)C2)cc1,-7.2%
COC(=O)N[C@@H](c1ccc(Br)cc1)C(C(=O)OC)C(=O)OC,-4.5%
COc1ccccc1CNCCCCCCNCCCCCCCCNCCCCCCNCc1ccccc1OC,3.3%
O=C(c1cccc(F)c1)N1CCC2(CCCN(Cc3ccccc3)C2)CC1,-6.0%
COC(=O)NC1C=CCCC1C(C)=O (stereo not given),-5.6%
COc1ccc2c(c1)c1ccc3c(c1n2C)C(=O)C=CC3=O,31.6µM*
N#Cc1ccc(-c2csc(NC(=O)c3ccc(N4C(=O)CCC4=O)cc3)n2)cc1,-12.8%[57.5 µM]
CN1\C(=C/C=C/C=C/C=[N+](C)C)C(C)(C)c2ccccc21,15.8µM*
Clc1ccccc1-c1ncc2ccccn12,-0.7%
Cc1cc([N+](=O)[O-])ccc1N=Nc1c(N)[nH]n(-c2ccccc2)c1=O,-1.9%
CSc1ccccc1NC(=O)Nc1ccccc1Cl,2.7%[57.5 µM]
COc1cc(OC)c2c(c1C(CCN1CCOCC1)c1ccc(N(C)C)cc1)OC(=O)CC2c1ccc(N(C)C)cc1 (stereo not given),-5.6%[57.5 µM]
CCN(CC)S(=O)(=O)c1ccc(Cl)c(NC(=O)COC(=O)c2ccc(O)cc2)c1,28.2µM*
Cc1cc(NC(=O)c2ccccc2F)on1,-3.2%
CN(C(=O)c1c(O)c2ccccc2n(C)c1=O)c1ccccc1,-13.8%
CCOC(=O)C1CCN(S(=O)(=O)c2ccc(C(C)(C)C)cc2)CC1,0.2%
CCCCCCCCCCCCCCCC(=O)N[C@H](CN1CCOCC1)[C@H](O)c1ccccc1,-2.3%
SMILES,ERK EGF block
COc1ccc2nc3cc(Cl)ccc3c(Nc3cc(C(C)C)c(O)cc3C)c2c1,17.8µM*
CNC(=O)C1(CC(C)C)C=CCN1C(=O)c1ccccc1 (stereo not given),-0.4%
N#Cc1cccc(NC(=O)CSc2nnc(-c3n[nH]c4ccccc34)o2)c1,31.6µM*
COC1=C(OC)C(=O)c2ccccc2C1=O,9.9%
CCN(CC)CC#CCOC(=O)[C@@](O)(c1ccccc1)C1CCCCC1,-6.7%[25.7 µM]
COc1ccccc1-c1nc2ccccc2nc1-c1ccccc1OC,2.2%
Cc1ccc(NN=C2c3ccccc3-c3ccccc32)cc1,-0.7%
CNc1ncnc2c1ncn2[C@H]1C[C@H](OP(=O)(O)O)[C@@H](COP(=O)(O)O)O1,10.2%
Cc1cc(=O)oc2cc(O[C@@H]3O[C@H](C(=O)O)[C@@H](O)[C@H](O)[C@H]3O)ccc12,-11.5%
COC(=O)Cc1ccc(NC(=S)NCCSc2ccc(Cl)cc2)cc1,28.2µM*
CCOC(=O)C(=O)c1c(C)cc2ccccn12,-5.7%
O=C(O)c1ccccc1C(=O)Nc1ccc(Br)c(C(F)(F)F)c1,2.5%[57.5 µM]
Nc1ncnc2c1ncn2[C@@H]1O[C@H](COP(=O)(O)OP(=O)(O)OP(=O)(O)OP(=O)(O)OC[C@@H]2O[C@H](n3cnc4c(N)ncnc43)[C@@H](O)[C@@H]2O)[C@H](O)[C@H]1O,3.9%
Cc1cccc(NC(=O)CSc2nnc(-c3n[nH]c4ccccc34)o2)c1,2.6%
C[C@H]1CC2[C@@H]3CCC4=CC(=O)C=C[C@]4(C)[C@@]3(F)[C@@H](O)C[C@]2(C)[C@@]1(O)C(=O)CO (stereo not given in full),2.8%
COc1ccccc1CNc1cc(-c2cccc(NS(C)(=O)=O)c2)ncn1,30.0%
CC(C)Oc1ccc(-c2nc(NCC3CCCO3)c3ccccc3n2)cc1 (stereo not given),31.6µM*
COc1ccc(C(=O)N2CCC3(CCN(CC(C)C)CC3)CC2)cc1,11.0%
Cc1cc(C)nc(S/C=C/C(=O)c2ccccc2F)n1,28.2µM*
NCC(O)C1CCCCCCC1 (stereo not given),0.2%
COc1ccc2c(c1)[nH]c1c(=O)n(Cc3ccncc3)cnc12,6.5%[57.5 µM]
CCOC(=O)c1cc2c(nc1N)CCCC2,-4.6%[57.5 µM]
Nc1[nH]n(-c2ccccc2)c(=O)c1N=Nc1ccc2c(c1)OCO2,22.4µM*
CCOc1ccc(-c2cc(C(=O)NCC3CCCO3)c3ccccc3n2)cc1 (stereo not given),2.0%
O=C(c1csnn1)N1CCC2(CC1)CCN(c1ccccn1)CC2,10.6%
SMILES,ERK EGF block
Cc1[nH]n(-c2ccccc2)c(=O)c1N=Nc1ccccc1,15.8µM*
O=C(/C=C/c1ccco1)Nc1nc(-c2ccccn2)cs1,1.0%
Cc1cc(C)c(NC(=O)COC(=O)c2cccc3c2C(=O)c2ccccc2C3=O)c(C)c1,-11.8%
C/C(=N\N(C)C)C1=C(O)c2ccccc2C1=O,3.2%
c1ccc(-c2ccc(N3CC4(CCNCC4)C3)cc2)cc1,20µM*
CCC(=O)/C=C1/Sc2ccc(OC)cc2N1CCO,13.9%
Cc1ccc(NC(=O)COC(=O)CN2C(=O)c3ccccc3C2=O)cc1S(=O)(=O)N(C)C,1.8%
COc1cccc(N=c2oc3cc(O)ccc3cc2C(=O)NCC2CCCO2)c1 (stereo not given),28.2µM*
O=c1c2[nH]c3ccc(F)cc3c2ncn1CCC1=CCCCC1,-1.4%[57.5 µM]
COC(=O)NC(c1ccccc1)c1c[nH]c2ccc(OC)cc12 (stereo not given),-13.0%
CCCCN1C(=O)c2ccc(C(=O)Nc3ccc(C)c(S(=O)(=O)N(C)C)c3)cc2C1=O,25.1µM*
O=C1c2ccccc2C(=O)c2c(O)ccc(O)c21,-11.0%
CN(C)/C=C(/C(=O)c1ccc(Cl)cc1)n1cncn1,-5.4%
C#Cc1cccc(NC(=O)CSc2nnc(-c3ccc(C(F)(F)F)cn3)o2)c1,0.9%[57.5 µM]
CCc1c(C)sc(NC(=S)Nc2cccnc2)c1C(=O)OC,34.3%
C/C(N)=C(/C#N)C(=O)COC(=O)c1cccc(O)c1,28.2µM*
CCN1C(=O)/C(=C2/C=Cc3ccccc3N2CC)SC1=S,15.8µM*
COc1ccc(-c2csc(NC(=O)c3ccccc3C(=O)O)n2)cc1,4.8%
CCOC(=O)N1CCc2c(sc(NC(=O)CN3CCN(C)CC3)c2C(=O)Nc2ccccc2)C1,28.9%
COCCn1c(=O)c(-c2ccc(OC)cc2)nc2cnc(Oc3ccc(OC)cc3)nc21,-6.1%
c1ccc2c(NCC3CCCO3)nc(N3CCCCC3)nc2c1 (stereo not given),6.0%
CC1(C)C(=O)C2C[C@]3(O)C4=CC(=O)OC(c5ccoc5)[C@]4(C)CCC3[C@](C)(C2=O)C1CC(=O)O (stereo not given in full),3.5%
CC(=O)N[C@@H]1C(O)OC(CO)C(O)C1O (stereo not given in full),-8.8%
COc1ccc2c(c1)oc(=O)c1cc(OC)ccc12,-4.5%[57.5 µM]
CC(=O)N1CC2(CC2)CC1c1ccccc1 (stereo not given),-6.5%
SMILES,ERK EGF block
Cc1cc(C)c(C)c(N=Nc2nc3ccccc3n2C)c1C,14.1µM*
COc1ccc2c(c1)c(C(=O)CN1CCN(Cc3ccccc3)CC1)c(C)n2C,-4.7%[57.5 µM]
COc1ccc2sc(/C=C/c3ccccc3O)[n+](C)c2c1,-7.5%
CC(=O)Nc1cccc(-c2csc(NCc3ccccc3)n2)c1,-9.6%
COc1ncc2nc(C)c(=O)n(C)c2n1,-2.6%
Cc1onc(-c2c(Cl)cccc2Cl)c1C(=O)N[C@H]1C(=O)N2[C@H]1SC(C)(C)[C@H]2C(=O)O,15.8%[25.7 µM]
